Screening data as filed in PubChem BioAssay.
D1 ag – activates the human D1 dopamine receptor | HEK293 T-REx D1 cells, calcium flux, agonist mode | hit rate 1% among 360,000 | activation, % at 2 µM | P21728; also: 0% is about no effect
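Tetracycline-induced HEK293 TREx D1 cells, force-coupled to calcium signalling, were dye-loaded with a no-wash calcium kit. Compound was pin-added after a 10 s baseline. Fluorescence was read kinetically at 1 cycle/s for 180 s, with calcium rises flagged as agonism.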
D1 antag – human D1 dopamine receptor antagonism. P21728. HEK293 TREx D1 cells, calcium flux, dopamine EC80; stronger effect = lower value. activity change, negative = inhibition, % at 10 µM. hit rate 3.2% among 360,000; in the data active = activity change below about -30%; also: % is scaled to controls: 0 for no effect and ±100 for the full control effect
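Compound effects on dopamine-evoked calcium signalling were measured in tetracycline-induced HEK293 Trex D1 cells. Dopamine at EC80 followed a 180 s compound pre-read, and fluorescence was tracked kinetically for 180 s more.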
TRHR ag – TRH receptor (human) agonism. TRHR cells, calcium flux fluo-8, FDSS agonist mode. AID 493084. activation, % at 2 µM. hit rate 0.18% among 360,000. P34981; also: 0% is about no effect
Target sequence (P34981 whole entry, looked up): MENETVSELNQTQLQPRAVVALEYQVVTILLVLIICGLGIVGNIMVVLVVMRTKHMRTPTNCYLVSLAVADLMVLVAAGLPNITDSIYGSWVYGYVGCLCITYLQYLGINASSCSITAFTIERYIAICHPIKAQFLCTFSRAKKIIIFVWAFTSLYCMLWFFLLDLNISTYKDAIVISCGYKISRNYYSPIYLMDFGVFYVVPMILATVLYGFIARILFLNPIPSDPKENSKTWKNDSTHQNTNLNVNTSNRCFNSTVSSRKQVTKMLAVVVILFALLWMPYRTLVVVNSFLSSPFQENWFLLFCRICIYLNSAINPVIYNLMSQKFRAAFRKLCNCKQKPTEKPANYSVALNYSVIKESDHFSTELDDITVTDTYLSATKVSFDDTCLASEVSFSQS
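Fluo-8-loaded TRHR cells; 10 s baseline, compound added, kinetic Ca2+ fluorescence read 1/s, agonist mode.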
D1 potentiator – human D1 dopamine receptor positive modulation. P21728. HEK293 TREx D1 cells, calcium flux, dopamine EC20 potentiation. potentiation, % at 10 µM. hit rate 0.036% among 360,000. AID 504651; in the data active = potentiation above about 30%; also: 0% is about no effect
TRHR enhancer – TRH receptor (human) allosteric enhancement; P34981; TRHR cells, fluo-8 calcium fluorescence, EC20 TRH enhancement; enhancement, % at 2 µM; hit rate 0.66% among 360,000; AID 493056; in the data active = enhancement above about 30%; also: 0% is about no effect
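TRHR-expressing cells loaded with fluo-8 calcium dye were read kinetically (ex 480/em 530) during compound addition, then stimulated with an EC20 of TRH (10 nM final). Enhancement of the Gq-mediated intracellular calcium response was scored.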
* = called active by the depositor; x = no result given; ! = not confirmed by another sample. Rows were chosen to be rich in hits. Some 4.7% of all compounds tested hit in one or more screens of this group. Rule as the data show it, unless noted: active = activation above about 30%; inactive = the rest.

SMILES	D1 ag	D1 antag	TRHR ag	D1 potentiator	TRHR enhancer
Cc1ccc(CSc2nnc(SCC(=O)N/N=C/c3c(C)nn(-c4ccccc4)c3C)s2)cc1	1.0	-37.6*	0.2	-0.7	1.9
CCN(c1ccccc1)S(=O)(=O)c1ccc(OC)c(NC(=O)CNCCc2ccccc2)c1	22.5	-33.4*	-1.2	-13.3	0.8
CCC(C)NC(=O)c1ccccc1NC(=O)CN1C(=O)c2cccc3cccc1c23 (configuration not stated)	-0.1	-1.2	0.0	1.6	3.5
Cc1nc(NC(=O)c2cccs2)ccc1Br	-1.2	x	-0.4	-2.4	2.9
COc1ccccc1NC(=O)NNC(=O)c1cc2ccccc2cc1O	17.1	-34.3*	1.5	-11.4	-0.5
CCc1ccc(NC(=O)Cn2c(C(=O)OC)cc3oc(C)cc32)cc1	7.2	-16.5	0.5	-6.6	-5.4
O=S1(=O)[C@H]2C[C@@H]3CC[C@]2(CN1Cc1cccc(F)c1)O3	0.8	-46.5*	-0.3	-8.7	-3.7
O=C1NC2=C(C(=O)CCC2)C(c2ccc3ncccc3c2)N1 (configuration not stated)	3.0	-39.6*	0.2	0.4	3.0
CCCCCCCN1C(Nc2ccccc2)=NC[C@@H]1Cc1ccccc1	21.9	-2.5	1.0	-6.7	0.0
N#Cc1c(N)n(CCNC(=O)c2cccs2)c2nc3ccccc3nc12	4.2	-0.7	0.4	-6.2	1.5
COc1ccc(CC(=O)NC(=S)Nc2ccc(S(N)(=O)=O)cc2)cc1	34.3*	9.6	1.7	-9.4	0.5
COC(=O)c1ccc(-n2nnnc2SCC(=O)N2CCCCC2)cc1	5.4	-30.2*	-0.4	-4.1	5.5
COC(=O)c1sc(NC(=S)NC(=O)c2ccccc2C)nc1C	91.6*	3.9	16.2	-3.2	-7.2
COc1cc2oc(=O)c(CC(=O)N3CCCCC3)c(C)c2cc1Cl	-0.4	-0.5	0.1	-0.2	3.9
CC(=O)N1CCN(C(=O)c2cc(S(=O)(=O)Nc3ccc(S(C)(=O)=O)cc3)ccc2Cl)CC1	1.9	10.9	-1.0	-1.4	1.3
COc1cccc(NC(=O)c2ccc(-c3nc(COc4ccc(C)cc4)c(C)o3)cc2)c1	4.7	-4.9	0.1	-2.6	-9.9
Cc1cccn2c(=O)cc(CSc3nnc(NC(=O)COc4ccc(F)cc4)s3)nc12	2.8	2.5	0.0	2.1	25.2
CCc1nn(CC(=O)NCCCN2CCN(CC)CC2)c(=O)c2cc3occc3n12	2.4	-34.9*!	0.1	-2.7	0.3
CCc1nc(SCC(=O)Nc2ccnc3ccccc23)n[nH]1	12.4	-45.6*	0.1	-2.9	-1.8
COc1ccc(C(=O)C(OC(=O)c2ccccc2Cl)c2ccccc2)cc1 (configuration not stated)	11.4	-32.8*	1.8	-8.2	-5.6
COc1ccccc1N1C(=O)C2C(C(=O)c3ccccc3)=NN(c3ccc(C)cc3)C2C1=O (configuration not stated)	150.0*	10.6	31.0*	0.7	-1.1
Cc1ccc(-c2cc(C(=O)N(Cc3ccc(C(C)(C)C)cc3)Cc3ccco3)no2)cc1	13.1	5.0	-0.7	-0.3	-4.1
CCc1ccc(S(=O)(=O)c2nnn(-c3cccc(C)c3)c2N)cc1	63.8*	-30.3*	5.7	0.8	-1.3
Cc1ccc(OCC(=O)Nc2cccc(C(=O)OCc3cc(=O)n4c(C)csc4n3)c2)cc1	0.9	-3.3	0.3	-0.2	-3.1
CCSc1nnc2nc(C)cc(C)n12	3.7	-0.5	-0.2	13.4	19.4
SMILES	D1 ag	D1 antag	TRHR ag	D1 potentiator	TRHR enhancer
COc1cc(C2CC(=O)Nc3c2c(=O)[nH]c2nc4ccccc4n32)ccc1O (configuration not stated)	0.1	-48.8*	-2.5	-4.5	0.4
COc1ccc(N(Cc2cccs2)C(=O)c2ccc(C(C)(C)C)cc2)cc1	14.2	2.2	1.6	-0.8	-0.5
NS(=O)(=O)c1cc(C(=O)NC2CCSc3ccccc32)ccc1Cl (configuration not stated)	0.7	-15.4	0.0	-5.4	3.2
Cn1c(SCC(=O)NC2CCCC2)nnc1C(F)(F)F	3.5	-1.7	0.6	5.7	-10.0
CCc1ccc(S(=O)(=O)c2nnn3c2nc(N2CCCC(C)C2)c2cc(Cl)ccc23)cc1 (configuration not stated)	3.1	5.9	0.5	-6.0	-10.3
CCCC(=O)Nc1ccc(C(=O)NCc2ccccc2Cl)cc1	0.3	-0.9	-0.3	-6.7	2.7
CN(CCC#N)C(=O)CC(Cc1ccccc1)C1CCOC(C)(C)C1 (configuration not stated)	0.0	9.7	-1.3	1.6	4.6
Cc1ccc(OCC(=O)Nc2ccc(S(=O)(=O)N3CCN(C)CC3)cc2)cc1	11.2	-23.7	0.7	-10.2	2.2
COC(=O)c1cc(Br)c(=O)n(CCN2CCCC2)c1	1.5	-7.1	0.9	-8.0	-6.5
CCCCOc1ccc(C(=O)NNC(=O)C2C3CCC(C3)C2C(=O)O)cc1 (configuration not stated)	1.0	2.5	-0.3	3.8	0.4
Cc1occc1-c1nnc(SCC(=O)Nc2nc(C(C)(C)C)cs2)o1	31.5*	x	0.3	-3.2	-10.0
CCOc1ccccc1C(=O)NC1CCN(CC(=O)Nc2cc(OC)ccc2OC)CC1	0.3	-30.9*	-1.3	-11.3	-5.1
O=C1C2CCCCN2C(=O)N1CCCCN1CCN(c2ccc(F)cc2)CC1 (configuration not stated)	-0.8	-18.5	0.2	-25.4	3.8
CCN1CCN(C(=O)c2cnn(-c3cccc(Cl)c3)c2C2CCN(C(=O)OC(C)(C)C)CC2)CC1	3.2	2.7	1.8	-3.5	37.3*
O=C(NCCc1ccccc1)c1ccc2c(c1)CCN2S(=O)(=O)c1ccccc1	5.6	21.9	0.6	-2.5	4.7
Cc1[nH]c2ccccc2c1C(=O)CN1C(=O)NC(C)(c2ccc(Cl)cc2Cl)C1=O (configuration not stated)	37.0*	3.9	4.9	2.1	4.1
N#Cc1c(N)nc(N2CCCC2)c(C#N)c1-c1ccc(Cl)cc1	3.3	-56.6*	-0.7	-13.1	-9.3
Nc1n[nH]c(N)c1N=Nc1ccccc1F	0.3	-34.9*	0.1	0.8	1.5
COC(=O)C1=C(C)N(Cc2ccccc2)C(=NCCc2ccccn2)N[C@H]1c1cccc(C(F)(F)F)c1	34.3*	-15.5	8.1	-4.9	-9.6
COc1ccc(-n2c(=O)c3c(c4cc(OC)ccc4n3C)n(Cc3cc(C)ccc3C)c2=O)cc1	-1.3	-74.2*	-0.1	-3.2	3.5
COC(=O)c1cc(NC(=O)c2nn(C)c3c2COc2ccccc2-3)cc(C(=O)OC)c1	0.1	-54.8*	-0.3	-1.5	4.8
C[C@@H](C(=O)NCc1ccccc1)[C@@H]1C[C@@]1(C)[C@@H](NC(=O)OCc1ccccc1)c1ccccc1	12.9	-0.2	-0.6	2.3	3.8
COc1ccccc1C1C(C(=O)c2ccco2)=C(O)C(=O)N1c1cc(C)on1 (configuration not stated)	1.2	6.5	0.1	-1.6	-1.0
COc1ccc(NC(=O)CSc2nc3nc(C)c(Cc4ccccc4)c(C)n3n2)cc1OC	0.6	40.1	-0.9	4.2	0.6
